Screening results as filed in PubChem.
Sm TGR inh = inhibitors of Schistosoma mansoni thioredoxin glutathione reductase; Q962Y6; purified TGR, DTNB reduction, TNB absorbance 405 nm; Potency, µM (top dose mostly 114 µM), for inactives: at the highest dose activity change, negative = inhibition, usual class: inhibitors; 3% of 360,000 active; AID 485364; also: nearly all actives have a fitted effect of over 60% in size
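TGR 20 nM + NADPH 100 uM (dispensed conc.), cpd preinc 15 min RT; start with NADPH (500 uM addition) then DTNB (15 mM addition). Kinetic TNB absorbance, 405 nm filter. Four-parameter Hill fit across titration.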
AmpC detergent = AmpC beta-lactamase inhibition with detergent present. P00811. AmpC hydrolysis of nitrocefin, absorbance 480 nm, 0.01% Triton. Potency, µM (series often up to 114 µM), for the others: at the top dose activity change, negative = inhibition, most hits filed as inhibitors. 0.041% of 370,000 active;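 also: 0% = no-compound wells and -100% = no-enzyme wells; nearly all actives have a fitted effect of over 25% in size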
Target sequence (P00811 whole entry, looked up): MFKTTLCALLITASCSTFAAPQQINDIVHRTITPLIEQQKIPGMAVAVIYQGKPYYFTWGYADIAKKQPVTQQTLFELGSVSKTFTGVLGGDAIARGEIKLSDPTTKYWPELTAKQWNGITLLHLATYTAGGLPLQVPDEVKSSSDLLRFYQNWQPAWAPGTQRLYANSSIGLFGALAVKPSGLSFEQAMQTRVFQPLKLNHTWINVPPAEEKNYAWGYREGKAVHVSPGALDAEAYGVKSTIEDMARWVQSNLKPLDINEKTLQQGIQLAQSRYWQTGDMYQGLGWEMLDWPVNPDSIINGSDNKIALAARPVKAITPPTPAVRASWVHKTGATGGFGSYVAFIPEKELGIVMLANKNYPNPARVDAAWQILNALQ
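20 mM phosphate pH 7.0 + 0.01% (detergent screen) or 0.0001% Triton X-100; 5.3 nM AmpC reagent; cpd preinc 15 min RT; nitrocefin (800 uM stock) to start; A480 q20 s × 4 min; Activity was normalised to no-enzyme and no-compound control wells.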
AmpC no deterg = blocks E. coli AmpC beta-lactamase in detergent-free assay; AID 485341; Potency, µM (series often up to 57.1 µM), without a hit: at the highest dose activity change, negative = inhibition, usual class: inhibitors; 0.52% of 330,000 active; P00811; AmpC nitrocefin hydrolysis, absorbance 480 nm, 0.0001% Triton;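 also: plate controls were no compound for no effect and no enzyme for full effect; nearly all actives have a fitted effect of over 20% in size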
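AmpC (5.3 nM in the dispensed reagent) in 20 mM phosphate pH 7.0 with 0.01% (detergent screen) or 0.0001% Triton X-100 was preincubated with compounds for 15 min at room temperature. Nitrocefin was then added from an 800 uM solution, and hydrolysis was followed at 480 nm.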
The depositor's hits bear a star; ? = inconclusive; nt = not tested or not shown. Rows were chosen to be rich in hits. Some 3.3% of all compounds tested hit in one or more screens of this group. Calls follow the shape of the dose curve; as a rule, active = well fitted curve in the direction sought with a large enough effect; inconclusive = small, poorly fitted or top-dose-only effect, or another doubt; inactive = no such curve, though single readings can be large; an effect the other way counts as inactive or inconclusive. Unless noted, % is scaled to controls: 0 for no effect and ±100 for the full control effect; potency is read from the fitted curve at half-maximal effect.

SMILES | Sm TGR inh | AmpC detergent | AmpC no deterg
COc1ccc2c(c1)Cc1sc(NC(=O)c3ccc(Cl)cc3)nc1-2 | -25% | 15% | nt
COC(=O)c1cc(NC(=O)c2ccc(C)cc2)c(=O)oc1C | -3% | 3% | -23%
CCCCn1c(N)c(N(CCOC)C(=O)c2cc(-c3ccco3)nc3ccccc23)c(=O)[nH]c1=O | 25µM* | ? | -14%
O=C(Cn1cc2c(n1)CCCC2)NCCCN1CCCC1 | -21% | 7% | 63%
CCOc1ccc(C(C)=O)cc1CC(C(N)=O)C(N)=O | -20% | -16% | -11%
Cc1ccc(NC(=O)Nc2nnc(SCC(=O)N(C(C)C)C(C)C)s2)cc1 | 3% | 1% | nt
COC(=O)c1ccccc1NC(=O)Cn1nnc2sc(-c3ccccc3)cc2c1=O | 7% | 14% | nt
COC(=O)[C@@H]1C[C@H]2CC[C@H](O)C[C@H]2N1Cc1ccccc1OC(=O)c1cccs1 | ? | -1% | 8%
CCNC(=O)/C(=C/c1ccco1)NC(=O)/C=C/c1ccccc1 | 40µM* | -1% | -2%
Cc1ccc(S(=O)(=O)c2nc(-c3ccco3)oc2SCc2ccccc2Cl)cc1 | -19% | 2% | nt
Fc1ccccc1NC(=S)Nc1cccc2cnccc12 | 40µM* | -18% | -20%
CC[C@@H](C)[C@@H](C(=O)Nc1ccc(C)cc1)N1Cc2ccccc2C1=O | 15% | -10% | nt
CCCCc1nn2c(=O)cc(COC(=O)c3cccs3)nc2s1 | 2% | 1% | nt
COc1ccc(-c2nc3cc(C)ccn3c2NC(=O)c2cccc(F)c2)cc1 | 0% | 5% | nt
COc1ccc(N2CCN(C(=O)CCc3c(C)nc4c(-c5ccccc5)c(C)nn4c3C)CC2)cc1 | 23% | -2% | nt
COc1cccc(C(=O)NC(=S)Nc2ccc3oc(=O)ccc3c2)c1 | -30% | 6% | 0%
Cc1ccc(C(=O)c2sc(Nc3ccccc3)c(S(=O)(=O)c3ccccc3)c2N)c(C)c1 | 5% | 21% | nt
Cc1cc(C)n(-c2nc3ccccc3nc2Nc2cccc(C(F)(F)F)c2)n1 | 2% | 5% | nt
COc1ccccc1NC(=O)CSc1nc(-c2cccc(Cl)c2)nc2c1Cc1c(CO)cnc(C)c1O2 | 20µM* | 0% | nt
NS(=O)(=O)c1ccc(-c2ccc(/C=C3\NC(=S)NC3=O)o2)cc1 | 8.9µM* | -7% | -17%
O=C(Nc1ccc2nc(-c3ccco3)[nH]c2c1)c1ccco1 | -35% | -8% | -23%
CCC(C(=O)Nc1ccc(C(=O)OC)cc1)n1nc(-c2ccc(C)cc2)c2c(c1=O)CCCC2 (stereo not drawn) | 5% | 8% | nt
O=C(Nc1ccc2nc(SCCOc3ccccc3)sc2c1)c1cccs1 | 0% | 24% | nt
CCSc1nc(-c2ccco2)ccc1C#N | 11µM* | 1% | -45%
O=C(N/N=C/C(Br)=C/c1ccccc1)c1cc(-c2ccco2)[nH]n1 | nt | 2% | 20µM*
SMILES | Sm TGR inh | AmpC detergent | AmpC no deterg
CCOC(=O)c1c(C)oc(NC(=O)CCl)c1C(=O)OCC | 14µM* | -3% | -4%
COc1ccc(C(=O)N/N=C/c2sc(=O)n(Cc3cccc(C(=O)O)c3)c2Cl)cc1 | 22µM* | 1% | -33%
COc1ccc(CN2CCCCCC2)cc1 | 18% | ? | -16%
C=CCOC(=O)c1cc(-c2ccc(/C=C3\C(=O)NC(=O)C(C#N)=C3C)o2)ccc1Cl | 7.9µM* | -24% | ?
O=C(CN1CC(=O)Oc2ccccc21)NCc1ccco1 | ? | -9% | -17%
c1cncc(-c2csc(-c3cccnc3)n2)c1 | 13% | 1% | -8%
O=C1CC(c2ccccc2)=Nc2ccccc2N1 | -8% | -1% | -13%
COc1ccc(N2CCN(S(=O)(=O)CCNC(=O)Cc3ccc(Cl)cc3)CC2)cc1 | -2% | 15% | nt
COc1ccc(Br)cc1C1Nc2cccc3cccc(c23)N1 | ? | -16% | -28%
CC1=C(C(=O)Nc2cc(Cl)ccc2C)C(c2ccccc2F)n2ncnc2N1 (stereo not drawn) | -1% | 7% | nt
CCCc1ccc(OCC(=O)Nc2sc3c(c2C(=O)OC)CCCCC3)cc1 | -10% | 2% | nt
N#Cc1cccc(NC(=S)Nc2ccccc2)c1 | 50µM* | 1% | -27%
Cn1c(=O)c(C(=O)COC(=O)c2cc(-c3ccco3)nc3ccccc23)c(N)n(CC2CC2)c1=O | 3.5µM* | ? | 37%
O=[N+]([O-])c1ccc(CNCc2cc(Cl)ccc2O)cc1 | -27% | -4% | 3.2µM*
CCCN1C(=O)C(NC(C)=O)c2ccccc21 (stereo not drawn) | 6% | -1% | -15%
CCN(CC)CCNC(=O)c1ccc(-n2c(-c3ccccc3)cc3c2CCCC3)cc1 | 9% | 18% | nt
COCC1CCN(Cc2c(C(=O)N3CCc4ccccc4C3)nc3ccc(Cl)cn23)C1 (stereo not drawn) | 20µM* | 3% | 79%
Cc1ccc(CN2C(=O)CN(C3CCCCCC3)C(=O)C2c2ccc(F)cc2)cc1 (stereo not drawn) | 3% | -5% | nt
O=C(Nc1ccccc1O)c1ccc(NS(=O)(=O)c2cccc3cccnc23)cc1 | -2% | -2% | 16µM*
Clc1ccccc1CN1CCC(Cc2ccccc2)CC1 | 6% | -1% | -11%
Cc1cc(C)cc(NC(=O)NCCc2c(C)nn(C)c2C)c1 | 5% | -1% | nt
COc1ccc(NC(=O)CCS(=O)(=O)c2nc(-c3cccs3)cc(C(F)(F)F)n2)cc1 | 20µM* | -4% | nt
CCC(Cc1ccccc1)NC(=O)Cn1ncc2c3ccccc3n(Cc3ccccc3)c2c1=O (stereo not drawn) | 1% | 16% | nt
Cc1ccc(S(=O)(=O)N2CCCCC2)cc1C(=O)NCCC1=CCCCC1 | 5% | 0% | -2%
CCCCCCOC(=O)c1ccccc1NC(=O)/C=C/C(=O)O | 45µM* | 3% | -28%
SMILES | Sm TGR inh | AmpC detergent | AmpC no deterg
O=C(O)c1cccc(N/N=C/c2cccc3ccccc23)c1 | 0% | -12% | -1%
CCCCOc1ccccc1C1NC(=O)NC(C)=C1C(=O)OCCOCC (stereo not drawn) | 1% | -8% | 84%
CCOc1cc(C2C(C(=O)OC)=C(C)NC3=C2C(=O)c2ccccc23)c(Br)cc1O (stereo not drawn) | -3% | 7% | nt
COc1ccc(C2C=C(c3ccccc3)Nc3nc(NC(=O)/C=C/c4ccccc4)nn32)cc1 (stereo not drawn) | 1% | -5% | nt
COC(=O)c1ccc(NC(=O)CSc2ccc(-c3sc(-c4ccccc4)nc3C)nn2)cc1 | -10% | -1% | nt
Cc1ccccc1-c1nc(CS(=O)CC(=O)NC2CCCC2)c(C)o1 (stereo not drawn) | 0% | 3% | 8%
CCCCNC(=O)CSc1nc2nc(C)c(Cc3c(F)cccc3Cl)c(C)n2n1 | -5% | -2% | nt
Cc1ccc(NC(=O)c2c(NC(=O)c3ccccc3Cl)sc3c2CCC3)cc1 | ? | -4% | nt
O=CNc1ccc(OC(=O)c2cncc(Br)c2)cc1 | 3% | -9% | -5%
